Among the data in PubChem BioAssay (EPA / NIEHS) are outcome and AC50 values, retold here.

Activity calls are given as the source filed them. The calls were made as follows: active = hit-call score of the fitted dose curve at least 0.9, where 1 is the maximum; inactive = score below 0.9.

The nature of the assay: BSK_KF3CT_SRB: Viability Assessment in the BioMAP Diversity Plus: KF3CT Assay (AID 2283069).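 Also: fitted for both signal gain and loss against DMSO baseline.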 Conditions: primary human keratinocytes with fibroblasts. As to the method: BSK_KF3CT is a cell-based, multiplexed-readout assay that uses keratinocytes and foreskin fibroblasts, a human skin primary cell co-culture, with measurements taken at 24 hours after chemical dosing in a 96-well plate.BSK_KF3CT_SRB is an assay component measured in the BSK_KF3CT assay. It measures 0.1% sulforhodamine related to cell death using Sulforhodamine staining technology.Data from the assay component BSK_KF3CT_SRB was analyzed into 1 assay endpoint. This assay endpoint, BSK_KF3CT_SRB, was analyzed with bidirectional fitting relative to DMSO as the negative control and baseline of activity. Using a type of viability reporter, gain or loss-of-signal activity can be used to understand changes in the signaling. Furthermore, this assay endpoint can be referred to as a primary readout, because this assay has produced multiple assay endpoints where this one serves a signaling function. To generalize the intended target to other relatable targets, this assay endpoint is annotated to the cell morphology intended target family, where the subfamily is cell conformation.
The levels of cell surface (or secreted, indicated by the prefix "s") biomarker endpoints were measured by ELISA. Overt cytotoxicity to cells in confluent adherent cultures (all systems other than the BT system) was assessed by measuring total protein levels using sulforhodamine B (SRB) staining in parallel cultures at the time of biomarker measurements, indicated as SRB endpoints. For proliferation assays for adherent cell types, individual cell types are cultured at sub-confluence and relative cell numbers quantified by SRB staining at time points optimized for each system (48 h: 3C and CASM3C systems; 72 h: BT and HDF3CGF systems; 96 h: SAg system). SRB was performed by staining cells with 0.1% SRB after fixation with 10% TCA and reading wells at 560 nm.Viability and proliferation of PBMC (T cells) was quantified by Alamar Blue reduction for the SAg and BT systems. For PBMC viability (referred to as PBMC Cytotoxicity within the assay endpoint names), cells were plated (75,000/well in a 96-well plate) and then chemical samples added for 1 h before addition of activators, SEB and TSST-1 (20 ng/mL final concentration each). Cells were incubated for 90 h. Then, Alamar Blue (20 uL/well) (Invitrogen, Cat DAL1100) was added for 6 h, and the plates were read with a fluorescence microplate reader at 546/580 nm (excitation/emission). For PBMC proliferation, cells were plated and activated as above but incubated for only 16 h prior to addition of Alamar Blue. Plates were read after 6 h.
Consider `CCCCCCCCCCCCCCCCCC(=O)OCC(CC)CCCC` (stereo not given), for which the outcome was inactive.

As to `Cc1cc(C2(c3cc(C)c(O)cc3C)OS(=O)(=O)c3ccccc32)c(C)cc1O`, the outcome was inactive.

For the compound `BrC1CCC(Br)C(Br)CCC(Br)C(Br)CCC1Br` (stereo not given), the result was inactive.

For the compound `CCCCC/C=C/C=C/C=O`, the AC50 is 32.6 µM (active).

On to `CC1COc2ccccc2N1C(=O)C(Cl)Cl` (stereo not given), for which the outcome was inactive.

`O=C1OC2(c3cc(Br)c(O)c(Br)c3Oc3c2cc(Br)c(O)c3Br)c2c(Cl)c(Cl)c(Cl)c(Cl)c21`: the half-maximal activity concentration (AC50) is 4.07 µM (active).

As to `CCn1c2ccccc2c2cc(N)ccc21`, the outcome was inactive.

On to `O=P(c1ccccc1)(c1ccccc1)c1ccccc1`, for which the outcome was inactive.

For `CNC[C@H](O)c1cccc(O)c1`, the result was inactive.

On to `CCc1c(C)cc(N)c(CC)c1N`, for which the outcome was inactive.

On to `O=C(O)c1cn(C2CC2)c2cc(N3CCNCC3)c(F)cc2c1=O`, for which the result was inactive.

For the compound `O=C1CCCCCCCCCCCCCCO1`, the outcome was inactive.

For the compound `OC[C@H]1O[C@H](O[C@]2(CCl)O[C@H](CCl)[C@@H](O)[C@@H]2O)[C@H](O)[C@@H](O)[C@H]1Cl`, the result was inactive.

For the compound `Cc1ccc2n[nH]nc2c1`, the outcome was inactive.

Take `C[C@H]1C[C@@H]2[C@H]([C@@H](O)C[C@@]3(C)[C@H]2CC[C@]3(O)C(=O)CO)[C@@]2(C)C=CC(=O)C=C12`: the outcome was inactive.

For the compound `O=C(O)c1ccc([N+](=O)[O-])cc1`, the outcome was inactive.

`O=C=NC1CCC(CC2CCC(N=C=O)CC2)CC1` (stereo not given): the outcome was inactive.

Turning to `CCCCC(CC)COC(=O)/C=C\C(=O)OCC(CC)CCCC` (stereo not given), the outcome was inactive.

On to `CC(=O)[C@H]1CC[C@H]2[C@@H]3CC=C4C[C@@H](O)CC[C@]4(C)[C@H]3CC[C@]12C`, for which the outcome was inactive.

On to `CC1CCC(C(C)CS)CC1S` (stereo not given), for which the half-maximal activity concentration (AC50) was 13.8 µM (active).

Turning to `CCCCCCCCC=O`, the outcome was inactive.

With `CC(=O)/C=C/C1=C(C)CCCC1(C)C`, the result was inactive.

Regarding `Nc1cc([N+](=O)[O-])ccc1O`, the result was inactive.

Turning to `c1ccc2c(c1)c1cccc3ccc4cccc2c4c31`, the result was inactive.

On to `c1ccc2sc(SN(C3CCCCC3)C3CCCCC3)nc2c1`, for which the result was inactive.

Turning to `CCCCC(CC)COCCC#N` (stereo not given), the result was inactive.

With `CCC(=O)OCc1ccccc1`, the outcome was inactive.

On to `C=C(C)C(=O)O[C@H]1C[C@@H]2CC[C@@]1(C)C2(C)C`, for which the AC50 is 14.6 µM (active).

Turning to `COc1cc(C=O)ccc1OC(=O)C(C)C`, the outcome was inactive.

Take `N#Cc1ccc(CC(=NNC(=O)Nc2ccc(OC(F)(F)F)cc2)c2cccc(C(F)(F)F)c2)cc1`: the result was inactive.

Take `CCCCCCCCCC=O`: the result was inactive.

For the compound `OC1OC[C@@H](O)[C@H](O)[C@H]1O` (stereo not given in full), the result was inactive.

On to `O=C(O)C[C@H](O)C[C@H](O)/C=C/c1c(C2CC2)nc2ccccc2c1-c1ccc(F)cc1`, for which the outcome was inactive.

With `Cc1ccc(O)c(C(C)(C)C)c1`, the AC50 is 35.2 µM (active).

On to `C#C[C@]1(O)CC[C@H]2[C@@H]3CCC4=Cc5oncc5C[C@]4(C)[C@H]3CC[C@@]21C`, for which the outcome was inactive.

In the case of `COC(=O)c1ccc(C)cc1`, the outcome was inactive.

Consider `CC(C)c1ccc(C(C)C)cc1`, for which the outcome was inactive.

For the compound `CC[Si](OC(C)=O)(OC(C)=O)OC(C)=O`, the result was inactive.

Regarding `CC(=O)OCCC(C)CC(C)(C)C` (stereo not given), the outcome was inactive.

On to `CC(=O)O[C@]1(C(C)=O)CC[C@H]2[C@@H]3C[C@H](C)C4=CC(=O)CC[C@]4(C)[C@H]3CC[C@@]21C`, for which the result was inactive.
